Laboratory results from PubChem BioAssay.
The source made the active and inactive calls.

Key:
[1] = system: PRMT1 (protein arginine N-methyltransferase 1); assay: small molecules binding arginine methyltransferase PRMT1 – biochemical, small-molecule microarray, 635 nm fluorescence, primary screen (AID 1088); details: higher = more signal;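 further: binding of Prmt1 protein to compounds spotted on small-molecule microarray slides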
[2] = growth effects on S. cerevisiae YJM789 – YJM789 clinical isolate, OD600, 24 h, basal, primary screen (AID 1089); details: higher = more signal, called active from +8 up or from −8 down;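 further: growth of clinical yeast isolate S. cerevisiae YJM 789 seeded 1000 cells per well; test concentration not given here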
[3] = S. pombe growth modifiers, basal conditions – strain 972, OD600, 24 h, no modulator, primary screen (AID 1090);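 further: basal condition with compound alone and no growth modifier present; test concentration not given here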; details: S. pombe 972 growth, higher = more signal, called active from +8 up or from −8 down
[4] = budding yeast growth modifiers under rapamycin – strain BY4716, OD600, 96 h, primary screen (AID 1091); further: test concentration not given here; details: S. cerevisiae BY4716 + rapamycin, higher = more signal, called active from +8 up or from −8 down
[5] = molecular target: Torsin-1A-interacting protein 2 (Homo sapiens) (UniProt Q8NFQ8); assay: small molecules binding lysate-expressed LULL1 – cell lysate, human LULL1 lysate, 635/667 nm fluorescence, primary screen (AID 1092); details: small-molecule microarray, hLULL1 lysate binding, 635 nm fluorescence; higher = more signal;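 further: probe is lysate of COS7 cells overexpressing human LULL1; score merges per-feature 667 nm fluorescence with signal-to-noise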
Sequence of Torsin-1A-interacting protein 2 (Homo sapiens) (Q8NFQ8 whole entry, looked up): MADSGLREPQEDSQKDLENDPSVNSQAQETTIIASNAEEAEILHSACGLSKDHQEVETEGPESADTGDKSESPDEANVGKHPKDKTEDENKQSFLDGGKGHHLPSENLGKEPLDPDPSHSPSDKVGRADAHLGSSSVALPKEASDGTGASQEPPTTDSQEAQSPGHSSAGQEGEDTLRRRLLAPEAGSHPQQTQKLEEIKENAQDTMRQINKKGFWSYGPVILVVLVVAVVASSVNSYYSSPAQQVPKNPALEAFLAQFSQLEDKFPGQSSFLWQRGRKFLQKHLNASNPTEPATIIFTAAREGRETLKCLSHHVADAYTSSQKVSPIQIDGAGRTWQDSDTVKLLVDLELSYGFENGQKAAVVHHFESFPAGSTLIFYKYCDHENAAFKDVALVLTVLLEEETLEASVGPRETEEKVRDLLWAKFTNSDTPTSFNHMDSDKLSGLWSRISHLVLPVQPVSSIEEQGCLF

[6] = optical density change of DRC41 E. coli – strain DRC41, OD650, 24 h, E. coli filamentation project, primary screen (AID 1093);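 further: MC1000 strain lacking acrAB efflux and sulA so SOS filamentation is blocked; test concentration not given here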; details: E. coli DRC41 growth, higher = more signal, called active from +8 up or from −8 down
[7] = probe aLefty2 binding to arrayed compounds – biochemical, biotinylated probe, 635/667 nm fluorescence, primary screen (AID 1094); details: small-molecule microarray, higher = more signal;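 further: score merges spot fluorescence near 667 nm with spot signal-to-noise ratio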
[8] = system: Noggin (protein binding on small-molecule microarray); assay: small molecules binding Noggin protein – biochemical, 635/667 nm fluorescence, primary screen (AID 1095); details: 635 nm fluorescence, higher = more signal;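 further: score merges 667 nm feature fluorescence with signal to noise over triplicate slides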
[9] = molecular target: Neurogenic locus notch homolog protein 3 (Homo sapiens) (UniProt Q9UM47); assay: small molecules binding NOTCH3 protein – biochemical, 635/667 nm fluorescence, primary screen (AID 1096); details: small-molecule microarray, 635 nm fluorescence, higher = more signal
Sequence of Neurogenic locus notch homolog protein 3 (Homo sapiens) (Q9UM47 whole entry, looked up): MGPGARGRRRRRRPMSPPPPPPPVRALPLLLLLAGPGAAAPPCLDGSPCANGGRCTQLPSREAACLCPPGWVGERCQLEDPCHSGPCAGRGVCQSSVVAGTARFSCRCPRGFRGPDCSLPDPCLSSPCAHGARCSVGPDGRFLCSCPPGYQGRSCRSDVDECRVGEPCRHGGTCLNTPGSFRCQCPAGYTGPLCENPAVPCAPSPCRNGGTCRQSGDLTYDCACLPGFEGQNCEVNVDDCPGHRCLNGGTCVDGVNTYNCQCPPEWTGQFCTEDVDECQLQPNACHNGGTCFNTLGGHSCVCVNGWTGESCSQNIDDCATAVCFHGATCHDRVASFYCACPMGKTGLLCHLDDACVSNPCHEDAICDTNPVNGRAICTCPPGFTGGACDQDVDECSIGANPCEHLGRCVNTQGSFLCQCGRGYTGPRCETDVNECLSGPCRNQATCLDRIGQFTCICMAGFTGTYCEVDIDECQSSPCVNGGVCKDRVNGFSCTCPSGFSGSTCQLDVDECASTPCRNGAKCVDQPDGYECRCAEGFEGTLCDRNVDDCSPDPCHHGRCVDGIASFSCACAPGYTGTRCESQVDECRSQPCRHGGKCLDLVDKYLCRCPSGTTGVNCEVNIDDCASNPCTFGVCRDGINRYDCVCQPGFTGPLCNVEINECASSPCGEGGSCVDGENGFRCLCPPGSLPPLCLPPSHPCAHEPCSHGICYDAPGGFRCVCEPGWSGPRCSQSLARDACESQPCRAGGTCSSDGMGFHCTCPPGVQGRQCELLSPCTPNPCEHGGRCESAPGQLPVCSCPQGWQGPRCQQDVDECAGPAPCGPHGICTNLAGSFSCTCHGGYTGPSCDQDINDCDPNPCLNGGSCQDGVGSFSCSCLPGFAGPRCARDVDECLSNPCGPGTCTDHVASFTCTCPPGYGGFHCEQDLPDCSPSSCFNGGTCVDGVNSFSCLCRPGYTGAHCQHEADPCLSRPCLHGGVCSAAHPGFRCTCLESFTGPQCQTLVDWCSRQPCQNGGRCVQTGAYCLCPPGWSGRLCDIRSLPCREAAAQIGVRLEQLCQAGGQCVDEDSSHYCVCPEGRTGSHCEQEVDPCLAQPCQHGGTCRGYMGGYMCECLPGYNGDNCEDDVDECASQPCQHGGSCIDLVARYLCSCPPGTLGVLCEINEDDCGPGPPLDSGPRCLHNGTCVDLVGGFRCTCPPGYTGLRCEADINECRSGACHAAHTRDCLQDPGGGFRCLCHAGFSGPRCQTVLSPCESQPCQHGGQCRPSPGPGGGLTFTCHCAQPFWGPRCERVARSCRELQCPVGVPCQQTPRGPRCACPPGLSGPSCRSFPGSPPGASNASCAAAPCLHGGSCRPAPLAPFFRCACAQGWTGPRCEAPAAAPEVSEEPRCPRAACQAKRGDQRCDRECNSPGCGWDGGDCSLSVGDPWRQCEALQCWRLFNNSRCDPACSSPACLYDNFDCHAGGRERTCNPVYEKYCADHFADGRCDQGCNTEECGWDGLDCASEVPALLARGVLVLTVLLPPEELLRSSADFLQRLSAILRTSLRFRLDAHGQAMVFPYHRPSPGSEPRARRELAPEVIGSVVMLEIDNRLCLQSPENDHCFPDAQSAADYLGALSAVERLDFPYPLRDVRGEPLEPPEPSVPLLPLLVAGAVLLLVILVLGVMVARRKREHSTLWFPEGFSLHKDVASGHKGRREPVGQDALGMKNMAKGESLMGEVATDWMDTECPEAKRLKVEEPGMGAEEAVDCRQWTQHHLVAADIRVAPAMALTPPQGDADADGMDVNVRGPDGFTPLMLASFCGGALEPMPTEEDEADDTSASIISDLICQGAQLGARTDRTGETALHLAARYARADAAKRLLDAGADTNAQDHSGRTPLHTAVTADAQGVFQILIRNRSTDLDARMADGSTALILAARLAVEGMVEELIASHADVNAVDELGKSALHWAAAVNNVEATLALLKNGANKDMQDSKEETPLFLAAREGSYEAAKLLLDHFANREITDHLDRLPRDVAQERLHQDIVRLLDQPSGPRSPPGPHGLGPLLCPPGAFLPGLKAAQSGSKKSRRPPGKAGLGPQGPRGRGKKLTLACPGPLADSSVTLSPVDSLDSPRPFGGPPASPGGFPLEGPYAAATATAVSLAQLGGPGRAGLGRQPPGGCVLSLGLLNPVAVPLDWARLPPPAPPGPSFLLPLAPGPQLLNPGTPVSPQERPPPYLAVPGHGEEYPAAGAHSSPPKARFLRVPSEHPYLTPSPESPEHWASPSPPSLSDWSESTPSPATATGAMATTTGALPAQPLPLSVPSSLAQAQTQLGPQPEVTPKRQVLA

[10] = probe aEGFR binding to arrayed compounds – biochemical, biotinylated probe, 635/667 nm fluorescence, primary screen (AID 1097); details: small-molecule microarray, higher = more signal;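 further: probe is a biotinylated anti-EGFR antibody binding compounds printed on slides; score combines fluorescence near 667 nm and signal to noise of each spot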
[11] = system: Plasmodium falciparum Sir2 (PF13_0152, Sir2A); assay: Plasmodium falciparum Sir2A binding compounds – biochemical, small-molecule microarray, 635 nm fluorescence, primary screen (AID 1098); details: fluorescence 635 nm, higher = more signal;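 further: score merges spot fluorescence intensity with its signal-to-noise ratio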
[12] = probe aDKK1 binding to arrayed compounds – biochemical, biotinylated probe, 635/667 nm fluorescence, primary screen (AID 1099); details: small-molecule microarray, higher = more signal;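 further: score merges 667nm spot fluorescence with signal to noise across triplicate slides; reference of the scale not given here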
[13] = probe aCHRDL2 binding to arrayed compounds – biochemical, biotinylated probe, 635/667 nm fluorescence, primary screen (AID 1100); details: small-molecule microarray, higher = more signal
[14] = change in splice reporter luminescence, either direction, cell-based, HEK293, spliceosome inhibition project, primary screen (AID 1101); details: HEK293 splicing luciferase reporter, 24 h, higher = more signal, called active from +8 up or from −8 down;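 further: HEK293 cells carrying a splicing-competent luciferase reporter gene; test concentration not given here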
[15] = molecular target: Fibroblast growth factor 10 (Homo sapiens) (UniProt O15520); assay: compounds binding fibroblast growth factor 10 – biochemical, small-molecule microarray, 635 nm fluorescence, primary screen (AID 1102); details: FGF10 binding, fluorescence 635 nm, higher = more signal
Sequence of Fibroblast growth factor 10 (Homo sapiens) (O15520 whole entry, looked up): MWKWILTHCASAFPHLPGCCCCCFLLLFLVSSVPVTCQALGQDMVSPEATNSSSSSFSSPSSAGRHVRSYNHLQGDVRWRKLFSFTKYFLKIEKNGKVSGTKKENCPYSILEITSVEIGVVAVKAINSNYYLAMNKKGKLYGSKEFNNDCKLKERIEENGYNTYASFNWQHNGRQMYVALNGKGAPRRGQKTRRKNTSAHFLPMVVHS

[16] = system: glycogen synthase kinase-3 (GSK3A per assay name; protocol says GSK3B); assay: compounds binding glycogen synthase kinase-3 – biochemical, small-molecule microarray, 635 nm fluorescence, GSK3A, primary screen (AID 1103); details: fluorescence 635 nm, higher = more signal; further: the record names both GSK3A and GSK3B
[17] = molecular target: Epidermal growth factor receptor (Homo sapiens) (UniProt P00533); assay: compounds binding epidermal growth factor receptor – biochemical, small-molecule microarray, 635 nm fluorescence, primary screen (AID 1104); details: EGFR binding, higher = more signal;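 further: score merges 667 nm emission intensity with spot signal to noise over triplicate slides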
Sequence of Epidermal growth factor receptor (Homo sapiens) (P00533 whole entry, looked up): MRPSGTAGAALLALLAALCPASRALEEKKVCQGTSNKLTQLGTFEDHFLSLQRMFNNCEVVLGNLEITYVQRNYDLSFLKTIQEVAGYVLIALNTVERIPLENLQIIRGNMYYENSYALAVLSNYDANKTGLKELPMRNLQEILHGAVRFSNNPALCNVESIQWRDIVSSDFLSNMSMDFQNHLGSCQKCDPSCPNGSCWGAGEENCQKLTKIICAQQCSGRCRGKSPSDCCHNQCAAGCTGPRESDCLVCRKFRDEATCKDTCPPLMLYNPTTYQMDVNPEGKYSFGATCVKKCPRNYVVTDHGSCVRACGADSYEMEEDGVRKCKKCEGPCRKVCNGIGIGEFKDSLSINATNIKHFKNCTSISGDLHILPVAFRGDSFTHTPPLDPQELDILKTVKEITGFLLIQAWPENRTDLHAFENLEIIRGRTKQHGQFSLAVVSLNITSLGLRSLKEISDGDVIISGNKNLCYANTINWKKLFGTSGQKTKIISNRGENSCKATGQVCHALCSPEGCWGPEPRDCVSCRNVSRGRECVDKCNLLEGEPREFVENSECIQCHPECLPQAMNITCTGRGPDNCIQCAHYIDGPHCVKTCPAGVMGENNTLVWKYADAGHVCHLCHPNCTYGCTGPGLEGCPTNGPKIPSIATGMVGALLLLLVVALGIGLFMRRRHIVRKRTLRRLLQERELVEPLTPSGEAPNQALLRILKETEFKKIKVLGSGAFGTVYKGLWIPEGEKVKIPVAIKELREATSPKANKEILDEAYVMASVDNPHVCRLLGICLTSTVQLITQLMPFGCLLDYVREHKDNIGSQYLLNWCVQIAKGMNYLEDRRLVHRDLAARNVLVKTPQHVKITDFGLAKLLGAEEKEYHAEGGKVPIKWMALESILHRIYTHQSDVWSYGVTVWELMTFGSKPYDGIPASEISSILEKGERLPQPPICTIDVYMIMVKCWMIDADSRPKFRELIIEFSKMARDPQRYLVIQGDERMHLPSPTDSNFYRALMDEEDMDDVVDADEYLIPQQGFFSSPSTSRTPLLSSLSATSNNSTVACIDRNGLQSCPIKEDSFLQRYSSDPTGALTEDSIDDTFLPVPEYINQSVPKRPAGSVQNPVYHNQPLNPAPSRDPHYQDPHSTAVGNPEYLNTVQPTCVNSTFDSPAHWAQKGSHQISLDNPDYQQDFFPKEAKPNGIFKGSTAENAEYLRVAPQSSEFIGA

[18] = molecular target: Follistatin-related protein 3 (Homo sapiens) (UniProt O95633); assay: compounds binding follistatin-related protein 3 – biochemical, small-molecule microarray, 635 nm fluorescence, primary screen (AID 1105); details: FSTL3 binding, higher = more signal;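 further: score merges emission near 667 nm and signal to noise per printed spot across three slides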
Sequence of Follistatin-related protein 3 (Homo sapiens) (O95633 whole entry, looked up): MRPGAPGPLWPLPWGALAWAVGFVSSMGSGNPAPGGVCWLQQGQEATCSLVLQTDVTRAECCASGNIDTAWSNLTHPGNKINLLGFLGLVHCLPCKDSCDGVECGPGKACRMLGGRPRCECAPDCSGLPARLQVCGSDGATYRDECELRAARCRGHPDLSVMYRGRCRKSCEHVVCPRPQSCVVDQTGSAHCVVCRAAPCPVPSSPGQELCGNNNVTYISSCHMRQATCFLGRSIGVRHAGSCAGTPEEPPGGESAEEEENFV

[19] = molecular target: Dickkopf-related protein 1 (Homo sapiens) (UniProt O94907); assay: small molecules binding DKK1 protein – biochemical, small-molecule microarray, 635 nm fluorescence scan, primary screen (AID 1106); details: higher = more signal;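 further: score merges emission near 667 nm with signal to noise over three replicate slides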
Sequence of Dickkopf-related protein 1 (Homo sapiens) (O94907 whole entry, looked up): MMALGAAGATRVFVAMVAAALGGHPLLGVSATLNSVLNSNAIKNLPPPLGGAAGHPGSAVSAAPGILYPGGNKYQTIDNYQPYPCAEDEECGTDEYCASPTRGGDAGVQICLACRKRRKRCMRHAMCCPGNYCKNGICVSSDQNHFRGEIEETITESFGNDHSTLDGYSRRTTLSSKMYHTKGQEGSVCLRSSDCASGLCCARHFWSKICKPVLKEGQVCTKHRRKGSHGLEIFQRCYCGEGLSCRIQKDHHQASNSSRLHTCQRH

[20] = system: Inhibin beta A chain (activin A); assay: small molecules binding activin A – biochemical, small-molecule microarray, 635 nm fluorescence scan, primary screen (AID 1107); details: INHBA, higher = more signal;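 further: mouse activin A protein probed at 4.33 µg/mL on printed slides; score merges bound-protein fluorescence near 667 nm with spot signal-to-noise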

Row | Compound | composite z-score [1] | z-score [2] | z-score [3] | z-score [4] | composite z-score [5] | z-score [6] | composite z-score [7] | composite z-score [8] | composite z-score [9] | composite z-score [10] | composite z-score [11] | composite z-score [12] | composite z-score [13] | z-score [14] | composite z-score [15] | composite z-score [16] | composite z-score [17] | composite z-score [18] | composite z-score [19] | composite z-score [20]
1 | CC(C)N1C(=O)c2ccccc2[C@@H](C(=O)NCCN2CCOCC2)[C@@H]1c1ccc(CO)cc1 | -1.01 | 0.696 (inactive) | 0.098 (inactive) | 0.673 (inactive) | 0.518 | -0.589 (inactive) | -0.0613 | -0.465 | -0.616 | -0.212 | -0.256 | -0.005 | 0.917 | -0.141 (inactive) | -2.1 | -1.05 | -1.85 | -1.01 | -1.19 | -0.0564
2 | COc1ccc([Si](C)(C)[C@@H]2[C@@H](CCO)O[C@]3(C(=O)N(Cc4ccccc4)c4ccc(N5CCOC5=O)cc43)[C@H]2C)cc1 | 1.51 | 2.55 (inactive) | -0.522 (inactive) | 17.5 (active) | 1.78 | 1.44 (inactive) | -0.0722 | 0.446 | 0.693 | -0.14 | 1.54 | 0.0274 | -0.0546 | -1.64 (inactive) | 0.24 | 0.624 | 0.254 | 0.637 | 0.406 | 0.729
3 | [N-]=[N+]=Nc1ccccc1[C@@H]1OC(c2ccc(OCCCO)cc2)=N[C@]1(Cc1ccccc1)C(=O)N1CCCCC1 | 1.53 | -0.286 (inactive) | -0.487 (inactive) | 1.49 (inactive) | 3.27 | 0.27 (inactive) | 0.0277 | 0.847 | 1.04 | 0.001 | 1.16 | 0.374 | 0.711 | 0.745 (inactive) | 1.43 | 0.769 | 0.332 | 1.07 | -0.0165 | 0.441
4 | Cc1ccc(S[C@]2(C(=O)NCCN3CCOCC3)CC(=O)N(Cc3ccccc3Cl)[C@@H]2c2ccc(CO)cc2I)cc1 | 0.443 | -0.841 (inactive) | -3.57 (inactive) | 0.665 (inactive) | 2.77 | -0.373 (inactive) | 0.508 | -0.064 | -0.364 | -0.455 | 1.65 | -0.831 | -0.0429 | -0.849 (inactive) | 0.133 | -0.207 | -1.29 | -0.355 | -1.82 | 1.07
5 | COCCOC(=O)N1C(=O)[C@@]2(c3cc(C#CC4(O)CCCCCC4)ccc31)[C@H](c1ccc(O)cc1)N1[C@H](c3ccccc3)[C@H](c3ccccc3)OC(=O)[C@H]1[C@@H]2C(=O)N1CCN(c2ncccn2)CC1 | 1.55 | 0.12 (inactive) | -0.247 (inactive) | 1.07 (inactive) | 2.57 | -0.321 (inactive) | -0.0282 | 0.0969 | 0.987 | -0.0234 | 0.952 | 0.0005 | 0.426 | 0.325 (inactive) | 0.425 | 0.788 | 0.149 | 0.476 | 0.063 | -0.275
6 | Cc1cc(C)c(C(O)C2C=CC3C(=O)N(c4ccccc4)C(=O)C3N2Nc2ccccc2F)c(C)c1 (stereo not given) | -0.0446 | 1.37 (inactive) | 1.11 (inactive) | 1.77 (inactive) | 1.89 | -1.31 (inactive) | 0.0216 | -0.73 | -0.0072 | 0.779 | 0.622 | -0.134 | 0.706 | 1.75 (inactive) | 0.119 | -0.574 | -0.396 | -0.191 | -0.26 | 0.72
7 | COc1ccc(C#Cc2ccc3c(c2)[C@]2(C(=O)N3)[C@H](c3ccc(O)cc3)N3[C@H](c4ccccc4)[C@H](c4ccccc4)OC(=O)[C@H]3[C@@H]2C(=O)Nc2nc3ccccc3s2)cc1 | 1.55 | 1.51 (inactive) | -0.924 (inactive) | -0.221 (inactive) | 3.07 | 1.92 (inactive) | 0.334 | 0.46 | 1.05 | 0.484 | 1.48 | 0.223 | 0.342 | -0.793 (inactive) | 1.28 | 1.31 | 0.45 | 1.2 | 0.775 | -0.604
8 | C=CCC(OC(C)=O)[C@@H]1[C@@H](N(Cc2ccc(-c3cccc(C(F)(F)F)c3)o2)C(=O)Cc2ccc(OC)cc2)c2cc(OCCCO)ccc2N1C(=O)c1ccc(-c2ccccc2)cc1 (stereo not given in full) | 0.62 | 0.282 (inactive) | 0.297 (inactive) | 0.322 (inactive) | 0.442 | -0.936 (inactive) | -0.0436 | -0.478 | -0.449 | -0.146 | -0.318 | -0.0755 | 0.541 | -1.13 (inactive) | -0.165 | -0.522 | -0.577 | -0.119 | -0.434 | 1.39
